Rows were chosen to be rich in hits. Some 21% of all compounds tested hit in one or more screens of this group.
CYP2C9 act: CYP2C9 (human) activation; P11712; recombinant CYP2C9, luciferin-H conversion, luminescence; stronger effect = higher value; factor 1 = untreated enzyme, 0 = blocked; activation factor at 5 µM; 96,000 compounds, 1.4% hits; AID 1024;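 active = activation factor of 2 or more for CYP2C9 at a 5 µM dose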;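 also: 0 = sulfaphenazole-blocked wells and 1 = vehicle-only wells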
Target sequence (P11712 whole entry, looked up): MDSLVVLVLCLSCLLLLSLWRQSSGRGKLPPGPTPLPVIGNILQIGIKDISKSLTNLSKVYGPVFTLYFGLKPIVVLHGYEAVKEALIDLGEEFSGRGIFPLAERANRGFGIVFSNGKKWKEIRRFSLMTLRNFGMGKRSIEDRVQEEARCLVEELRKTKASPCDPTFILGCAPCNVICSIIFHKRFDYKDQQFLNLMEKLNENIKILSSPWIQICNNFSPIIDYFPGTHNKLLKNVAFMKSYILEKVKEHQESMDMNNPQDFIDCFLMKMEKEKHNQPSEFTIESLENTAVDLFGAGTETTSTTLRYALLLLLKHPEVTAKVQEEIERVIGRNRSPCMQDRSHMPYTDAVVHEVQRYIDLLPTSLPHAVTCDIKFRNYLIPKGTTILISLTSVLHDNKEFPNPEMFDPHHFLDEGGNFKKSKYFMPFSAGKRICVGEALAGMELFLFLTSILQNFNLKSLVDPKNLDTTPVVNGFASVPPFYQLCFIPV
CYP2C19 inh: inhibitors of human CYP2C19; CYP2C19 Supersomes, luciferin-H EGE luminescence, 30 min; inhibition, % at 5 µM; 96,000 compounds, 21% hits;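 active = CYP2C19 inhibition above a set limit at 5 µM in the primary screen, cut at about 50% in these data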;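 also: plate controls were negative control wells for no effect and 2.5 mM tranylcypromine positive control for full effect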
MRP reversal: reverses drug resistance mediated by MRP. H69AR cells + 2 uM doxorubicin, CellTiter-Glo, 72 h. differential viability (reversal), % at 10 µM. 85,000 compounds, 0.04% hits. AID 602;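 active = viability drop by adding the cancer drug above about 55%, with treated viability meeting a 40% cutoff, limit read from the data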;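 also: viability without doxorubicin minus viability with 2 µM doxorubicin for each compound; larger differential means the compound sensitizes cells more to doxorubicin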
MRP1 act: activators of MRP-1. AID 799. H69AR cells + doxorubicin, viability rescue, CellTiter-Glo. viability increase, % at 10 µM. 140,000 compounds, 0.61% hits;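 active = viability gain under doxorubicin at or above a set limit, the compound median plus 3 SD, cut at about 4.7% in these data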;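 also: MRP-1 overexpressing cells given doxorubicin 25 µM after compound pretreatment; 18-22 h compound pretreatment then 72 h with doxorubicin before readout; 0% = doxorubicin-only wells and 100% = vehicle-treated cells without doxorubicin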
CYP2C9 inhib: blocks human cytochrome P450 2C9; AID 777; inhibition, % at 5 µM; 96,000 compounds, 20% hits; P11712; CYP2C9 Supersomes, luciferin-H conversion, luminescence;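 active = blocking of liver enzyme CYP2C9 beyond about 50% at 5 µM, limit read from the data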
CYP2C19 activ: increases human CYP2C19 enzyme activity; P33261; recombinant CYP2C19, luciferin-H EGE luminescence; stronger effect = higher value; 0 = fully inhibited enzyme, 1 = untreated enzyme; activation factor at 5 µM; 96,000 tested, under 10 active;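 active = activation factor of at least 2 at 5 µM in the primary screen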;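 also: 0 = wells with 2.5 mM tranylcypromine and 1 = vehicle-only wells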
The depositor's hits bear a star; . = no result given.

SMILES	CYP2C9 act	CYP2C19 inh	MRP reversal	MRP1 act	CYP2C9 inhib	CYP2C19 activ
CC(C)(C)C1CCC2(CC1)C(C#N)=C(SCC(=O)NC1CCCCC1)NC(=O)C2C#N (stereo not drawn)	0.1	45.7	-26.4	-4.3	91.6*	0.5
NNC(=O)c1cccc(O)c1	.	.	.	-0.4	.	.
CSCC[C@H](NC(=O)C(C)Oc1ccc(Cl)cc1)c1nc2ccccc2[nH]1 (stereo partly drawn)	.	.	.	-2.3	.	.
CCCCC(=O)Nc1ccc(NC(=O)c2ccc(C)c([N+](=O)[O-])c2)cc1OC	.	.	.	-1.2	.	.
COc1ccc(N(C(=O)c2ccco2)S(=O)(=O)c2ccc(F)cc2)cc1	.	.	-3.2	-3.1	.	.
CN(CC(=O)Nc1ccc(Cl)cc1)S(=O)(=O)c1cccc2cccnc12	0.3	47.5	3.2	-0.1	67.9*	0.5
O=C(COC(=O)C1CCN(S(=O)(=O)c2ccc3c(c2)OCCO3)CC1)Nc1cccc2ccccc12	.	.	.	-0.4	.	.
COc1ccccc1N1CCN(S(=O)(=O)c2ccccc2)CC1	0.1	92.1*	14.0	-0.6	86.2*	0.1
COc1ccc(/C=N/NC(=O)c2ccccc2Cl)cc1CSc1nc2ccccc2s1	0.2	51.2*	.	-4.2	81.5*	0.5
O=C(Cn1nnc(-c2cccs2)n1)NCCc1ccccc1	.	.	5.4	2.0	.	.
CCOC(=O)c1cnc(-c2ccccc2)nc1N	0.4	85.4*	8.4	-0.9	64.2*	0.1
NC(=O)c1cnn2c1NC(c1ccc(F)cc1)CC2C(F)(F)F (stereo not drawn)	0.5	61.6*	.	-0.8	54.5*	0.4
Clc1ccc(-c2nc3ncccn3c2Nc2ccc3c(c2)OCCO3)cc1	1.1	-9.4	.	-5.2	-8.7	1.1
CCc1nnc(NC(=O)CSc2nc3ccccc3o2)s1	0.4	2.0	.	0.1	58.7*	1
Cn1c(=O)n(Cc2ccc(F)cc2)c(=O)c2c1nc1n2CCCN1Cc1ccccc1	0.1	96.0*	-2.8	-2.0	85.9*	0
COC(=O)c1sccc1NC(=O)CN(C)NS(=O)(=O)c1ccc([N+](=O)[O-])cc1	0.9	1.7	.	-3.5	11.6	1
COc1cccc(NC2CC(=O)N(CCc3ccccc3)C2=O)c1 (stereo not drawn)	0.8	49.8	22.8	-2.1	20.9	0.5
CCOC(=O)C1=C(Cc2ccc(Cl)cc2)C(=O)c2ccccc2C1=O	0.1	99.5*	-4.8	-4.2	94.8*	0
Cc1ccc(N2C(=O)CC(n3nc(C)cc3C)C2=O)cc1 (stereo not drawn)	1.2	4.3	-1.6	0.7	-24.8	1
COc1cc(NC(=O)CSc2nc3ccccc3cc2Cc2ccccc2)cc(OC)c1	0.4	82.7*	.	-0.8	64.4*	0.2
CN(C)S(=O)(=O)N(CC(=O)Nc1ccccc1C(F)(F)F)c1ccccc1	0.7	88.2*	19.9	-4.3	33.1	0.1
CC(=O)NC1C(=O)Nc2c1cccc2C(F)(F)F (stereo not drawn)	1.1	2.7	9.0	-2.5	-12.5	1
CC(C)=C1C2CCC1C1C(=O)N(c3nc(-c4ccccc4)c(C)s3)C(=O)C21 (stereo not drawn)	.	.	.	-2.8	.	.
O=C(CN(c1ccccn1)S(=O)(=O)c1ccccc1)N/N=C/c1cccc([N+](=O)[O-])c1	.	.	.	-1.2	.	.
Cc1c(NC(=O)CSc2nnc(-c3cccc(Cl)c3)o2)c(=O)n(-c2ccccc2)n1C	0.7	0.5	10.3	1.0	31.7	1
SMILES	CYP2C9 act	CYP2C19 inh	MRP reversal	MRP1 act	CYP2C9 inhib	CYP2C19 activ
FC(F)(F)c1ccccc1CN1CCN(C2CCCCCC2)CC1	.	.	.	-0.5	.	.
COc1ccc(NC(=O)C(=O)N2N=C(C(C)C)CC2(O)C(F)(F)F)cc1 (stereo not drawn)	1.1	-4.4	.	0.5	-5.7	1
Cn1cnnc1SCC(=O)c1ccc2c(c1)CCCC2	1.1	19.6	-5.2	-0.6	-9.8	0.8
COc1ccc(-c2cc(C(=O)NCCN3CCOCC3)c3ccccc3n2)cc1	0.5	24.0	2.7	-2.3	52.0*	0.8
CCC(C)(C)NC(=O)C(c1ccncc1)N(Cc1ccc(C)cc1)C(=O)c1csnn1 (stereo not drawn)	.	.	-0.8	-2.1	.	.
COc1ccccc1NS(=O)(=O)c1cc(NC(=O)/C=C/c2cccs2)ccc1N1CCOCC1	.	.	.	6.0*	.	.
Cc1ccccc1CSc1nc2c(c(=O)[nH]1)CCC2	0.4	16.8	10.1	-1.5	63.3*	0.8
COc1cccc(N2CCN(C(=O)c3cccnc3)CC2)c1	0.9	70.9*	.	-0.5	12.4	0.3

From PubChem BioAssay
